# A selection: hits, their analogues and other compounds. The true share with any hit is near 19%.
# SARS PLP yeast = qHTS of Yeast-based Assay for SARS-CoV PLP; S. cerevisiae expressing SARS-CoV PLpro, growth rescue; Potency, µM (top dose mostly 32.9 µM), usual class: activators; 330,000 tested, 0.19% active; calls by dose curve; also: nearly all actives have a fitted effect of over 55% in size
# Shiga inhibitor = A qHTS for Small Molecule Inhibitors of Shiga Toxin; inhibition, % at 38.7 µM; 290,000 tested, 9.2% active; Vero cells, Shiga toxin protein synthesis inhibition reporter; AID 2315, 2010; in the data active = inhibition mostly above about 28%, no sharp cut-off; inactive = mostly below about 43%
# Pf growth 96h = Primary qHTS for delayed death inhibitors of the malarial parasite plastid, 96 hour incubation; P. falciparum luciferase reporter growth, 96 h; Potency, µM (doses to about 28.7 µM), hits mostly inhibitors; AID 504834, 2011; 320,000 tested, 6.9% active
#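 P. falciparum expressing integrated firefly luciferase grown in erythrocytes (2% hematocrit, 0.05% parasitemia final) with compounds for 96 hours at 37 C, 5% CO2. Growth inhibition read as loss of luminescence after adding luciferase detection reagent.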
# Pf growth 48h = Primary qHTS for delayed death inhibitors of the malarial parasite plastid, 48 hour incubation; P. falciparum luciferase growth in erythrocytes, 48 h; 310,000 tested, 5.9% active; Potency, µM (titrated, usually from 28.7 µM), actives largely listed as inhibitors
#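 Erythrocytes infected with P. falciparum carrying an integrated firefly luciferase reporter (2% hematocrit, 0.1% parasitemia final) were exposed to compounds in RPMI 1640 with 0.5% Albumax at 37 C, 5% CO2. Growth inhibition was scored as reduced luminescence.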
# Cycloheximide cs = Cycloheximide Counterscreen for Small Molecule Inhibitors of Shiga Toxin. cell reporter, cycloheximide protein synthesis inhibition counterscreen. max response, %. 300,000 tested, 12% active; in the data active = max response mostly above about 13%, no sharp cut-off; inactive = mostly below about 14%; also: read at 38.3 µM for the half of the compounds with a filed dose
# AMA1-RON2 inh = qHTS for Inhibitors of AMA1-RON; Towards Development of Antimalarial Drug Lead: Primary Screen. Plasmodium falciparum AMA1 (3D7) - RON2 peptide interaction. AlphaScreen AMA1-biotinylated RON2 peptide binding. Potency, µM (highest dose often 58.2 µM), usual class: inhibitors. 360,000 tested, 0.2% active. AID 720542, 2013; also: nearly all actives have a fitted effect of over 45% in size
#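 AMA1 (3D7) with his tag at 25 nM final met compounds first, then biotinylated RON2 peptide at 25 nM; detection used donor plus acceptor beads, 10 µg/mL apiece, read by AlphaScreen after 30 min at room temperature.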
# Numbers stand for hits; n = inactive; u = inconclusive; x = no result shown; ! = not active in a repeat; [ ] = another dose, or the depositor's remark. Unless noted, calls follow the shape of the dose curve; as a rule, active = well fitted curve in the direction sought with a large enough effect; inconclusive = small, poorly fitted or top-dose-only effect, or another doubt; inactive = no such curve, though single readings can be large; an effect the other way counts as inactive or inconclusive.
SMILES,SARS PLP yeast,Shiga inhibitor,Pf growth 96h,Pf growth 48h,Cycloheximide cs,AMA1-RON2 inh
O=C(Nc1cc(S(=O)(=O)N2CCCCC2)ccc1N1CCOCC1)c1cc(=O)[nH]c2ccccc12,n,n,8.3µM,u,n,n
COc1cc(CC(=O)OCC(=O)NC2CCCC2)cc(OC)c1OC,n,x,n,n,x,n
Cc1cc(OCC(=O)N(C)Cc2ccccc2)ccc1Br,n,56.4,u,n,34.5,n
Cc1ccccc1C(=O)OCc1cnc(Cl)s1,n,n,n,n,n,n
COc1ccc(-c2nnc(SCC(=O)NC(C)C)n2CC2CCCO2)cc1OC (configuration not stated),n,n,3.3µM,n,n,n
CC(C)CCN(Cc1ccco1)S(=O)(=O)c1csc(C(N)=O)c1,n,n,n,n,n,n
COc1ccccc1NS(=O)(=O)c1cc(NC(C)=O)ccc1N1CCCCC1,n,n,9.3µM,n,n,n
Cc1ccc2[nH]c(O)c(N=Nc3nc4ccccc4s3)c2c1,n,n,u,n,n,n
CCCn1c(N)c(N(CCOC)C(=O)c2cccc(S(=O)(=O)N3CCCc4ccccc43)c2)c(=O)[nH]c1=O,n,x,n,u,x,n
CC(=O)Nc1sc2c(c1C#N)CCC(C)C2 (configuration not stated),n,38,n,n,n,n
CNC(=S)N1N=C(c2ccc(C)cc2)CC1c1ccc(Cl)cc1 (configuration not stated),n,n,8.3µM,x,n,n
CCOC(=O)N1CC=C2C(C#N)=C(N)C(C#N)(C#N)[C@H](c3ccccc3OCC)[C@H]2C1,n,n,x,n,n,n
Cc1ccc(OCC(=O)N2CCCCCCC2)cc1,n,n,u,n,15.9,n
O=CN1CCN(C(=S)NC(=O)c2ccc(Cl)cc2)CC1,n,n,n,n,n,n
COc1cc(-c2c(C#N)c(N)nc(SCc3ccncc3)c2C#N)cc(OC)c1OC,n,n,u,13µM,n,n
O/N=C/c1c[nH]c2ccccc12,n,n,n,n,n,n
O=C(O)CCSC(=S)N1CCOCC1,n,n,n,n,n,n
CCCC[C@]12Cc3ccccc3[C@H](O1)C1=C(O2)C(=O)c2ccccc2C1=O,n[6.58 µM],n,0.85µM,u,n,x
O=C1c2ccccc2C(=O)N1OCc1ccccc1[N+](=O)[O-],n,n,n,n,24.4,n
O=C(Cc1ccc2c(c1)OCCO2)Nc1cc(C(F)(F)F)ccc1N1CCOCC1,n,x,u,14.7µM,x,n
COc1ccc(C2c3c(-c4ccccc4O)n[nH]c3C(=O)N2CCc2ccc(OC)c(OC)c2)cc1 (configuration not stated),n,n,n,7.38µM,n,n
CCOc1ccc(C(=O)N[C@H](C(=O)Nc2cccc(S(=O)(=O)N3CCCCC3)c2)C(C)C)cc1,n,n,10.4µM,u,n,n
O=[N+]([O-])c1ccc(Sc2cccc3cccnc23)c2cccnc12,n,n,u,u,n,n
Nc1ccc2nc(-c3ccc(Cl)cc3)[nH]c2c1,n,97,u,x,62,n
O=C(NCc1ccc(Cl)cc1)c1cc2ccccn2n1,n,n,n,x,n,n
SMILES,SARS PLP yeast,Shiga inhibitor,Pf growth 96h,Pf growth 48h,Cycloheximide cs,AMA1-RON2 inh
CN1C[C@@H]2[C@@H]3C(=O)N(Cc4ccccc4)C(=O)[C@@H]3[C@](C)(C1=O)N2C(=O)c1ccccc1,x,x,x,x,x,n
Cc1cccc(C=Nc2ccc3c(c2)oc2ccccc23)c1O,n,97.9,n,n,62.5,n
O=C(NCCc1nnc2ccc(NCc3ccccc3Cl)nn12)c1ccccc1,n,n,u,u,n,n
Cn1cnnc1Sc1ccc(/C=C(\CCC(=O)O)c2nc3ccccc3s2)cc1[N+](=O)[O-],n,n,n,n,n,n
CS(=O)(=O)c1ccc(NC(=O)C2CC(=O)N(c3ccc4c(c3)OCCO4)C2)cc1 (configuration not stated),n,x,n,n,x,n
CCOC(=O)c1sc(=NC(=O)c2cccc(OC)c2)n(C)c1C,n,59,n,n,36,n
COc1ccc(-c2ccc(SCC(=O)Nc3cccc(C(C)=O)c3)nn2)cc1OC,n,97,u,u,40,n
Cc1ccc(OCCOCCN2CCCCC2)c([N+](=O)[O-])c1,n,n,n,u,n,n
CN1CCc2c(sc(/N=C/c3c[nH]c4ccccc34)c2C#N)C1,n,n,u,u,n,n
O=C(Nc1ccccc1Cl)c1ccc2c(=O)n3c(nc2c1)CCC3,n,x,n,n,x,n
Cc1ccc2[nH]c3c(N4CCN(Cc5ccccc5)CC4)ncnc3c2c1,n,n,x,1.7µM,n,n
NC(=O)c1c(NC(=O)C2CCCO2)sc2c1CCCC2 (configuration not stated),n,56,n,n,38,n
COc1cccc(CN2CC(C(=O)NCCc3cn4cccnc4n3)CCC2=O)c1 (configuration not stated),x,x,x,x,x,n
Brc1nnc2n1-c1ccccc1Sc1ccccc1-2,n,n,8.28µM,11.7µM,n,n
C=CCSc1nc2sc3c(c2c(=O)n1-c1ccccc1)CCN(C)C3,n,n,0.59µM,u,n,n
O=C1c2sc3nc4ccccc4n3c2C(=O)N1c1ccccc1Cl,n,116,x,u,21,n
Cc1ccc(OCC(=O)NC(=S)Nc2ccccn2)c(Br)c1,u,83,n,n,28,n
O=S(=O)(c1ccc2c(c1)OCCO2)N1CCN(S(=O)(=O)c2ccc(F)cc2F)CC1,x,n,x,x,n,x
O=C(CN1CCN(c2ccccc2)CC1)Nc1ccc(Oc2ccccc2)cc1,n,n,x,x,n,n
O=C(Nc1ccc(Cl)cc1)N1CCCC(Cn2cccc2)C1 (configuration not stated),n,n,n,n,n,n
CCC1CCCCN1CCCCOc1cccc(Cl)c1 (configuration not stated),n,n,n,n[0.00184 µM],n,n
COc1cccc(C(=O)NNC(=O)Cc2csc(N)n2)c1,n,n,u,n,n,n
O=C(O)CC1S/C(=N/N=C/C=C/c2ccccc2)NC1=O (configuration not stated),n,n,n,n,n,n
COc1ccc(CC(=O)NCC(c2ccc(OC)cc2)N(C)C)cc1 (configuration not stated),n,n,n,u,n,n
C/C=C1\COC(C(=O)NCc2ccccn2)(C(F)(F)F)C=C1C=C(C)C (configuration not stated),x,n,x,x,n,x
C/C(=N\NC(=O)c1ccccc1OCc1ccc(F)cc1)c1ccccn1,n,x,4.15µM,1.47µM,x,n
CCN1C(=O)[C@@H]2[C@@H](c3ccc(-c4ccc(F)cc4)cc3)N3CCC[C@@]3(C(=O)OC)[C@@H]2C1=O,n,x,u,u,x,n
